# Assay results published in PubChem BioAssay (NCATS).
# Inconclusive results are not listed. Entries that show only a call come without a potency. A number with no mark means an inactive call. Activity calls are given as the source filed them. Calls follow the shape of the dose curve; as a rule, active = well fitted inhibition curve with a large enough effect; inconclusive = small, poorly fitted or top-dose-only effect; inactive = flat fitted curve, though single readings scatter.
# Test system: Zika virus NS2B-NS3 protease
# Assay: Primary screen GU AMC qHTS for Zika virus inhibitors (AID 1347154); also: nearly all actives have a fitted effect of over 70% in size
# Conditions: Zika NS2B-NS3 unlinked protease, AMC fluorogenic substrate; series mostly up to 54.1 µM
# Summary of the method: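 Unlinked Zika NS2B hydrophilic domain–NS3 protease complex at 25 nM in 10 mM Tris-HCl pH 8.0, 0.01% Tween 20, with an AMC peptide substrate. Fluorescence change (340/450 nm) over 15 min at room temperature, normalized to controls, fitted to 4-parameter Hill.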
# Potency is read from the fitted curve at half-maximal effect.
SMILES,Potency,"activity change, negative = inhibition"
CCOc1ccc2nc3cc(N)ccc3c(N)c2c1,31.6 µM (active),
CCCN1CCCC[C@H]1C(=O)Nc1c(C)cccc1C,inactive,
O=C(O)CCCCC(=O)O,inactive,
CCn1cc(C(=O)O)c(=O)c2cnc(N3CCCC3)nc21,,1.94% [at 6.83 µM]
Cc1c(C(N)=O)cc([N+](=O)[O-])cc1[N+](=O)[O-],inactive,
CC1(C)O[C@@H]2C[C@H]3[C@@H]4C[C@H](F)C5=CC(=O)C=C[C@]5(C)[C@H]4[C@@H](O)C[C@]3(C)[C@]2(C(=O)CO)O1,inactive,
CC(C)(CO)[C@@H](O)C(=O)NCCCO,inactive,
NCCCC[C@H](N[C@@H](CCc1ccccc1)C(=O)O)C(=O)N1CCC[C@H]1C(=O)O,inactive,
CCN1CCC[C@H]1CNC(=O)c1c(OC)ccc(Br)c1OC,inactive,
CCN1CCN(c2cc3c(cc2F)c(=O)c(C(=O)O)cn3C2CC2)CC1,inactive,
NCCC(O)(P(=O)(O)O)P(=O)(O)O,inactive,
CC(C)=CCC1C(=O)N(c2ccccc2)N(c2ccccc2)C1=O,inactive,
c1ccc(OCc2ccc(CCCN3CCOCC3)cc2)cc1,inactive,
CC(=O)OCC(=O)[C@@]1(OC(C)=O)[C@@H](C)C[C@H]2[C@@H]3C[C@H](F)C4=CC(=O)C=C[C@]4(C)[C@@]3(F)[C@@H](O)C[C@@]21C,inactive,
N[C@@H](CCC(=O)N[C@@H](CS)C(=O)NCC(=O)O)C(=O)O,inactive,
CCCCCCCCCCCCCCCCCC(=O)OCC(O)CO (configuration not stated),inactive,
CC(=O)N/N=C/c1ccc([N+](=O)[O-])o1,inactive,
